Assay outcomes: PubChem BioAssay, National Center for Advancing Translational Sciences (NCATS)
D2 antagonist – HTS Assay for Allosteric Antagonists of the Human D2 Dopamine Receptor: Primary Screen for Antagonists; D(2) dopamine receptor (Homo sapiens), P14416; HEK293 TREx D2 cells, calcium flux, dopamine EC80; inhibition, % at 10 µM; hit rate 2% among 340,000; in the data active = inhibition above about 30%; inactive = below that, where a call was filed; note: 0% is about no effect
Target sequence (P14416 whole entry, looked up): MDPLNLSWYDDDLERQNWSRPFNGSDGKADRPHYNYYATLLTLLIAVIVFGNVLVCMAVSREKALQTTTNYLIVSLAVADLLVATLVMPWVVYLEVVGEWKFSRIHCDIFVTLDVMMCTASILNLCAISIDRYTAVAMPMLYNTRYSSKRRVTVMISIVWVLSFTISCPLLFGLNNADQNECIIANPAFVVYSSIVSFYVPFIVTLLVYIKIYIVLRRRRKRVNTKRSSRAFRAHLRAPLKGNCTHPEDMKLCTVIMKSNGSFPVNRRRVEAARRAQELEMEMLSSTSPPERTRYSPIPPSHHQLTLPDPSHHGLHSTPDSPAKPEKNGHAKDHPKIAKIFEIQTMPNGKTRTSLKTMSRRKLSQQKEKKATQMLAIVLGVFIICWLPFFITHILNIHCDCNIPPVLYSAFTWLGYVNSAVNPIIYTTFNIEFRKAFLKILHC
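HEK293 T-REx D2 cells, tet-induced, calcium dye no-wash. Cpd pintool add, 180 s kinetic, then EC80 DA, 180 s kinetic. Ca flux read.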
D2 ag-1 – Beta-Arrestin HTS for Positive Allosteric Modulators of the Human D2 Dopamine Receptor: Agonists | activation, % (test concentration not listed) | D(2) dopamine receptor (Homo sapiens), P14416 | DiscoveRx PathHunter D2 beta-arrestin, luminescence, 90 min; 100% = 57 uM dopamine signal | AID 624465, 2012 | hit rate 0.084% among 360,000; in the data active = activation above about 40%; inconclusive = between about 15% and that limit
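Agonist mode: compounds alone added to overnight-plated D2 PathHunter cells for 90 min at 37 C, with 57 uM final dopamine (EC100) defining full response. Beta-arrestin recruitment detected by chemiluminescent reagent, read after 1 h at ambient temperature.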
Anesthetic bind – qHTS Assay for Identification of Novel General Anesthetics; Ferritin light chain (Equus caballus), P02791; apoferritin/1-aminoanthracene competitive binding, fluorescence; Potency, µM (series often up to 77.5 µM), for inactives: at the highest dose activity change, negative = displacement, usual class: inhibitors; hit rate 0.074% among 350,000; active = well fitted inhibition curve with a large enough effect; inconclusive = small, poorly fitted or top-dose-only effect; inactive = no such curve, though single readings can be large or run the other way; note: potency is the fitted concentration of half-maximal effect; % is set by controls: 0 for no effect and ±100 for the full control effect; nearly all actives have a fitted effect of over 20% in size
Target sequence (P02791 2-175 limits assumed): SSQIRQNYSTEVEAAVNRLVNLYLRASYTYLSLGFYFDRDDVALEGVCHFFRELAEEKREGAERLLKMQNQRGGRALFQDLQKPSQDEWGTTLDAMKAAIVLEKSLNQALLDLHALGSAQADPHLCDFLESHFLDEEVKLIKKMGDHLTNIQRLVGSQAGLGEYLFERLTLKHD
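In PBS, apoferritin at 10 uM is loaded with 1-AMA from a 50% saturated solution. After 10 min of compound exposure at ambient temperature, reduced 535 nm fluorescence indicates probe displacement.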
D2 PAM-1 – HTS Assay for Positive Allosteric Modulators of the Human D2 Dopamine Receptor: Primary Screen for Potentiators. hit rate 0.34% among 340,000. potentiation, % at 10 µM. AID 485347, 2010. HEK293 T-REx D2, calcium flux, EC20 dopamine potentiation;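 active = potentiation over 3 SD above the plate norm, cut at about 30% in these data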; note: 0% is about no effect
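Tetracycline-induced Hek293 Trex D2 cells, force-coupled to calcium, loaded with no-wash calcium dye. Compound added with 180 s kinetic read for agonism, then EC20 dopamine and a further 180 s read for potentiation.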
D2 ag-2 – HTS Assay for Allosteric Agonists of the Human D2 Dopamine Receptor: Primary Screen for Agonists; activation, % at 2 µM; HEK293 T-REx D2 cells, calcium flux agonist mode; hit rate 0.53% among 340,000;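 active = activation over 3 SD above normal in the single-dose calcium agonist read, cut at about 30% in these data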; note: 0% is about no effect
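Agonism is scored from calcium flux in a force-coupled, inducible HEK293 cell line expressing D2, read kinetically for 180 s after compound addition against dopamine controls.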
D2 PAM-2 – Beta-Arrestin HTS for Positive Allosteric Modulators of the Human D2 Dopamine Receptor: Potentiators | potentiation, % (concentration not given with the values) | DiscoveRx D2 beta-arrestin cells, luminescence, 90 min; 100% = 57 uM dopamine signal | hit rate 0.23% among 360,000 | AID 624464, 2012; in the data active = potentiation above about 50%; inconclusive = mostly about 30% to 49%
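PathHunter beta-arrestin assay in DiscoveRx D2 cells. Compounds were added with an EC20 of dopamine (50 nM final) for 90 min at 37 deg C. Luminescence was read 1 h after detection reagent, with 57 uM dopamine as the EC100 control.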
An asterisk follows results filed as active; ? = inconclusive; / = not tested or not shown; [ ] = remark or other dose. Rows were chosen to be rich in hits. Some 2.5% of all compounds tested hit in one or more screens of this group.

SMILES | D2 antagonist | D2 ag-1 | Anesthetic bind | D2 PAM-1 | D2 ag-2 | D2 PAM-2
Cc1cc(/C=C2\SC(=S)NC2=O)c(C)n1-c1ccc(O)cc1 | -6 | 3 | -3% | 8 | -2 | 1
CC1(C)C=C(c2ccc(C=O)s2)CC(C)(C)N1C=O | 19 | 2 | -3% | 10 | 0 | -14
COc1cccc(NC(=O)C2CCCN2C(=O)Nc2cccc(F)c2)c1 (configuration not stated) | 2 | -2 | -3% | -2 | 0 | 3
Cc1nn(C(=O)Cn2ccc([N+](=O)[O-])n2)c(C)c1Br | 12 | 2 | ? | 31* | -2 | -4
CCOc1ccc(-c2c(C(=O)N/N=C/c3cccs3)nnn2-c2nonc2N)cc1 | 16 | ? | -12% | 23 | 1 | -9
O=C(CSc1cn(CCNC(=O)c2c(F)cccc2F)c2ccccc12)Nc1ccccc1F | / | / | 15% | -13 | 1 | /
CC(=O)NC12CC3CC(C1)CC(C(=O)N1CCN(S(=O)(=O)c4ccccc4[N+](=O)[O-])CC1)(C3)C2 | 45* | -1 | / | -15 | 0 | -2
O=C1c2ccccc2C(=O)N1CCC1=CCCCC1 | -7 | -3 | 22µM* | -24 | 0 | -8
CCCOc1ccc(N/C=C/C(=O)c2cc(OC)c(OC)c(OC)c2)cc1 | 1 | 1 | ? | -9 | -1 | 83*
O=[N+]([O-])c1ccccc1OCCCNCc1ccccc1 | 38* | -4 | -8% | -17 | 0 | -19
CC1=CC(=O)CC2C1(C)CCC(C)C2(C)CCC(C)CC(=O)O (configuration not stated) | 32* | 2 | -3% | 2 | 0 | -18
Brc1ccc(-c2noc(COc3ccc4c(c3)CCC4)n2)o1 | 43* | 4 | 0% | -5 | 0 | -1
Cc1ccc(C(=O)Nc2cccc(C(F)(F)F)c2)cc1NC(=O)c1nccn1C | 0 | -2 | -8% | -3 | 0 | -1
CN(C)CCCOc1ccc(C(C)(C)c2ccccc2)cc1 | -8 | -3 | 16µM* | -3 | 0 | -25
O=c1[nH]nc(C(F)(F)F)c2nnn(Cc3ccccc3Cl)c12 | -1 | 5 | -6% | -1 | 0 | 1
NC(=O)C1CCN(CC(=O)N2c3ccccc3CCc3ccccc32)CC1 | / | -5 | 6% | / | / | -16
COc1ccc(CNC(=O)CC2C[C@H](C(=O)N(C(C)C)C(C)C)[C@@]3(C)c4[nH]c5ccccc5c4CCN3C2=O)cc1OC (some centres not stated) | / | 2 | / | / | / | /
N#C/C(=C\c1c(Cl)cccc1Cl)c1nc2ccccc2o1 | -6 | ? | -6% | 5 | 1 | 58*
COc1ccc(C(CNC(=O)c2oc3ccccc3c2C)N2CCCC2)cc1 (configuration not stated) | 76* | -4 | / | -28 | 1 | -35
CCCN1CC=C2C(C#N)=C(N)C(C#N)(C#N)C(c3cccc(OC)c3OC)C2C1 (configuration not stated) | 5 | -3 | 9% | -15 | 57* | -25
CC(=O)SCC[N+](C)(C)C | 36* | -6 | -2% | -3 | 4 | 3
COc1cc(C(=O)O/N=C(\N)c2ccc([N+](=O)[O-])cc2)cc(OC)c1OC | 13 | 8 | -5% | -6 | 1 | 15
CCN(C(=O)CSc1nc2ccccc2c(=O)n1-c1cccc(C)c1)C1CCS(=O)(=O)C1 (configuration not stated) | 2 | 0 | -19% | 16 | 0 | -3
CCOc1ccc(N2CC(C(=O)Oc3ccccc3)CC2=O)cc1 (configuration not stated) | -3 | 1 | -22% | 16 | -1 | 3
COc1ccc(C2C(C(=O)NCc3ccco3)CCC(=O)N2c2ccc(OC)cc2)cc1 (configuration not stated) | 38* | -1 | -11% | 3 | 0 | -12
SMILES | D2 antagonist | D2 ag-1 | Anesthetic bind | D2 PAM-1 | D2 ag-2 | D2 PAM-2
CN1CCN(CCC(=O)N2c3ccccc3Sc3ccc(Cl)cc32)CC1 | 13 | 0 | -12% | -16 | -1 | -39
O=C(NCCCN1CCCC1=O)c1cc(NS(=O)(=O)c2ccc(F)cc2)cc(NS(=O)(=O)c2ccc(F)cc2)c1 | -1 | -1 | -24% | -2 | 0 | -10
C/C(=N\OC(=O)c1ccccc1F)c1nccs1 | -6 | -1 | -15% | 41* | 0 | 6
O=C(CCc1nc(-c2ccccc2)no1)Nc1cc(C(F)(F)F)ccc1Cl | 4 | 6 | -23% | 14 | -1 | -9
COc1cc(CN(C(=O)COc2ccccc2)c2ccccn2)cc(OC)c1OC | / | / | 7% | 14 | 1 | /
CCOC(=O)c1c(Nc2ccccc2N)cc(C)nc1C | 9 | 1 | -7% | -1 | 0 | 9
COc1ccc(/C=C2\COc3ccccc3C2=O)cc1OC | -2 | 1 | -6% | 18 | 0 | 5
Cc1ccccc1C(=O)Nc1ccnn1C1CCN(CCCc2ccccc2)CC1 | -13 | ? | ? | 17 | 2 | -7
COc1ccc(C(CNC(=O)c2cccc(Br)c2)N2CCCC2)cc1 (configuration not stated) | 41* | 0 | -19% | -22 | 0 | -15
Cc1ccsc1/C=N/NC(=O)c1nnn(-c2nonc2N)c1-c1ccc2c(c1)OCO2 | 2 | -2 | 1% | -6 | 1 | 0
COc1ccc(O)c(CN2CCN(CCCc3ccccc3)C(CCO)C2)c1 (configuration not stated) | 75* | -1 | -10% | -20 | -3 | -2
Cc1ccc2nc(NC(=O)C3CCCN(S(=O)(=O)c4cccc5nonc45)C3)sc2c1 (configuration not stated) | 12 | / | -14% | -8 | 0 | /
O=C(Nc1cccc(S(=O)(=O)N2CCCC2)c1)c1cccnc1 | -12 | -9 | -4% | 4 | 0 | -17
Cc1cccc(OCCCn2c(=O)oc3ccccc32)c1 | / | -2 | -18% | 3 | / | 3
O=C(NNc1nc2cc3c(cc2s1)OCO3)c1cccc(F)c1 | 40* | 4 | -12% | -13 | 0 | 0
O=C(CCn1c(=O)c2cccn2c2ccccc21)Nc1ccc(F)cc1 | 61* | -4 | -8% | 5 | 1 | -22
Cn1ccs/c1=N\C(=O)Nc1ccccc1 | -3 | 1 | 1% | 6 | 0 | -9
Cc1ccc(S(=O)(=O)NC(=O)c2ccc(Br)o2)c(C)c1 | 31* | 0 | 0%[110 µM] | -2 | 0 | -15
O=C(NCCc1cccc(F)c1)C1CCC(=O)N(C2CCCCCC2)C1 (configuration not stated) | 34* | 5 | -18% | -4 | 0 | -4
